Data taken from PubChem BioAssay AID1159580 (chemical genetic matrix, 2015).
Hit rate of the full screen: of about 5,500 compounds, about 2,000 (36%) were called active. Another 18% or so got no clear call; they are omitted. Cut-off read from the data, not from the text of the source: active = normalized growth mostly below about 0.91 (no sharp cut-off); inconclusive = no clear call, values can overlap the other calls; inactive = mostly above about 0.92. The list shows a part of the results.

Assay: chemical genetic growth profiling, strain panel (AID 1159580);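 note: tested at 20 µM; growth read once vehicle control cultures reached saturation at 30 °C; 1 = growth at the plate median or of vehicle wells; lower values mean less growth of the strain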
Details: growth OD
[1] = S. cerevisiae deletion strains, locus YAL013W, strain DEP1, active compounds read low
[2] = S. cerevisiae deletion strains, locus YBR229C, strain ROT2, active compounds read low
[3] = S. cerevisiae deletion strains, locus YCL061C, strain MRC1, active compounds read low
[4] = S. cerevisiae deletion strains, locus YDL101C, strain DUN1, active compounds read low
[5] = S. cerevisiae deletion strains, locus YDR150W, strain NUM1, active compounds read low
[6] = S. cerevisiae deletion strains, locus YEL061C, strain CIN8, active compounds read low
[7] = S. cerevisiae deletion strains, locus YGR078C, strain PAC10, active compounds read low
[8] = S. cerevisiae deletion strains, locus YHR030C, strain SLT2, active compounds read low
[9] = S. cerevisiae deletion strains, locus YHR087W, strain rtc3, active compounds read low
[10] = S. cerevisiae deletion strains, locus YJL187C, strain SWE1, active compounds read low
[11] = S. cerevisiae deletion strains, locus YJR043C, strain POL32, active compounds read low
[12] = S. cerevisiae deletion strains, locus YJR075W, strain HOC1, active compounds read low
[13] = S. cerevisiae deletion strains, locus YLR039C, strain RIC1, active compounds read low
[14] = S. cerevisiae deletion strains, locus YLR058C, strain SHM2 (second series), active compounds read low
[15] = S. cerevisiae deletion strains, locus YLR085C, strain ARP6, active compounds read low
[16] = S. cerevisiae deletion strains, locus YLR262C, strain YPT6, active compounds read low
[17] = S. cerevisiae deletion strains, locus YML094W, strain GIM5, active compounds read low
[18] = S. cerevisiae deletion strains, locus YMR219W, strain ESC1, active compounds read low
[19] = S. cerevisiae deletion strains, locus YMR263W, strain SAP30, active compounds read low
[20] = S. cerevisiae deletion strains, locus YNL153C, strain GIM3, active compounds read low
[21] = S. cerevisiae deletion strains, locus YNL298W, strain CLA4 (second series), active compounds read low
[22] = S. cerevisiae deletion strains, locus YNL322C, strain KRE1, active compounds read low
[23] = S. cerevisiae deletion strains, locus YNR030W, strain Alg12, active compounds read low
[24] = S. cerevisiae deletion strains, locus YOL006C, strain TOP1, active compounds read low
[25] = S. cerevisiae deletion strains, locus YPL055C, strain LGE1, active compounds read low
[26] = S. cerevisiae deletion strains, locus YPL241C, strain CIN2, active compounds read low
[27] = S. cerevisiae deletion strains, locus YPR135W, strain CTF4, active compounds read low
[28] = S. cerevisiae deletion strains, locus YGR229C, strain SMI1, active compounds read low
[29] = S. cerevisiae deletion strains, locus YMR307W, strain GAS1, active compounds read low
[30] = S. cerevisiae deletion strains, locus YDL134C, strain PPH21, active compounds read low

Measured: normalized growth

O=C(NNC(=O)c1ccccc1[N+](=O)[O-])c1ccc(Cl)cc1
active: [11] 0.869
inactive: [1] 1.02 | [2] 1.03 | [3] 1.02 | [4] 0.981 | [5] 0.904 | [6] 1.01 | [7] 0.995 | [8] 1.14 | [9] 0.994 | [10] 1 | [12] 0.991 | S. cerevisiae deletion strains, locus YKL190W, strain CNB1, active compounds read low 1.01 | [13] 1.03 | [14] 1.01 | [15] 1.05 | [16] 1.01 | [17] 1.02 | [18] 1.02 | [19] 0.91 | [20] 0.993 | [21] 1.04 | [22] 1.01 | [23] 1.03 | [24] 1.13 | [25] 0.9 | [26] 1.03 | [27] 1.16

Cc1ccc(C(=O)O[C@H](C(=O)O)[C@H](OC(=O)c2ccc(C)cc2)C(=O)O)cc1
inactive: S. cerevisiae deletion strains, locus YAL040C, strain CLN3, active compounds read low 1.01 | S. cerevisiae deletion strains, locus YCL061C, strain MRC1 (second series), active compounds read low 1 | [5] 1.01 | S. cerevisiae deletion strains, locus YDR363W, strain ESC2, active compounds read low 1.03 | S. cerevisiae deletion strains, locus YER002W, strain NOP16, active compounds read low 1.01 | [28] 1.01 | [29] 0.99 | S. cerevisiae deletion strains, locus YNL175C, strain NOP13, active compounds read low 1 | S. cerevisiae deletion strains, locus YNL197C, strain WHI3, active compounds read low 1 | S. cerevisiae deletion strains, locus YNL224C, strain SQS1, active compounds read low 1 | S. cerevisiae deletion strains, locus YOR083W, strain WHI5 (second series), active compounds read low 0.997 | [25] 0.999

CCOC(=O)CSc1nnc(-c2cc(C(C)(C)C)nn2Cc2cccc(C)c2)n1C1CCCCC1
inactive: [1] 1.03 | [2] 0.989 | [4] 1.01 | [5] 1 | [6] 0.997 | [7] 1.01 | [28] 0.993 | [8] 0.92 | [9] 0.986 | [10] 0.994 | [11] 0.994 | [12] 0.98 | [13] 0.909 | [14] 0.99 | [15] 0.975 | [16] 0.901 | [17] 1.02 | [18] 0.998 | [19] 1 | [20] 1.02 | [21] 1 | [22] 0.994 | [23] 0.987 | [25] 1.03 | [26] 0.968 | [27] 1.01

Clc1ccc(-c2csc(-c3ccno3)n2)s1
inactive: [1] 0.942 | [2] 0.958 | [3] 0.985 | [4] 0.915 | [5] 1.01 | [7] 0.96 | [9] 0.954 | [11] 1.01 | [12] 0.929 | [17] 0.868 | [19] 0.952 | [29] 0.702 | S. cerevisiae deletion strains, locus YNL128W, strain TEP1, active compounds read low 0.939 | [20] 1 | [21] 0.899 | [22] 0.97 | [23] 0.9 | [25] 0.851 | [27] 0.741
active: [30] 0.565 | [6] 0.89 | [8] 0.484 | [13] 0.57 | [14] 0.932 | [15] 0.644 | [16] 0.777 | [18] 0.937 | [24] 0.655 | [26] 0.81

Clc1cccc(-c2csc(Nc3cccnc3)n2)c1
inactive: [1] 0.935 | [2] 0.998 | [3] 0.957 | [4] 1.04 | [30] 0.997 | [5] 0.954 | [6] 0.993 | [7] 0.979 | [28] 1 | [8] 0.729 | [9] 0.974 | [10] 0.957 | [11] 0.921 | [12] 0.978 | [13] 0.951 | [14] 0.99 | [15] 0.839 | [16] 1 | [17] 0.971 | [18] 0.992 | [19] 0.914 | [20] 0.971 | [21] 0.881 | [22] 1 | [23] 0.968 | [24] 0.979 | [25] 0.839 | [26] 0.915 | [27] 0.884 | S. cerevisiae strains, strain wild type, active compounds read low 0.997
